In PubChem BioAssay AID1159580 (chemical genetic matrix, 2015):
The whole screen tested about 5,500 compounds, of which about 2,000 (36%) were called active. Not shown: some 18% with an inconclusive outcome. Cut-off read from the data, not from the text of the source: active = normalized growth mostly below about 0.91 (no sharp cut-off); inconclusive = no clear call, values can overlap the other calls; inactive = mostly above about 0.92. The list shows a part of the results.

Test: chemical genetic growth profiling, strain panel (AID 1159580);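 note: tested at 20 µM; growth read once vehicle control cultures reached saturation at 30 °C; 1 = growth at the plate median or of vehicle wells; lower values mean less growth of the strain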
Conditions: growth OD
[1] = S. cerevisiae deletion strains, locus YAL013W, strain DEP1, stronger effect = lower value
[2] = S. cerevisiae deletion strains, locus YDR150W, strain NUM1, stronger effect = lower value
[3] = S. cerevisiae deletion strains, locus YNL322C, strain KRE1, stronger effect = lower value
[4] = S. cerevisiae deletion strains, locus YPL241C, strain CIN2, stronger effect = lower value

Measured: normalized growth

CC1C(=O)N(C)C(=O)c2nc[nH]c21 (configuration not stated)
inactive: [1] 0.997 | S. cerevisiae deletion strains, locus YAL040C, strain CLN3, stronger effect = lower value 0.993 | S. cerevisiae deletion strains, locus YCL061C, strain MRC1 (second series), stronger effect = lower value 1 | [2] 1.01 | S. cerevisiae deletion strains, locus YDR363W, strain ESC2, stronger effect = lower value 0.998 | S. cerevisiae deletion strains, locus YER002W, strain NOP16, stronger effect = lower value 1 | S. cerevisiae deletion strains, locus YGR229C, strain SMI1, stronger effect = lower value 0.992 | S. cerevisiae deletion strains, locus YMR307W, strain GAS1, stronger effect = lower value 0.991 | S. cerevisiae deletion strains, locus YNL128W, strain TEP1, stronger effect = lower value 1 | S. cerevisiae deletion strains, locus YNL175C, strain NOP13, stronger effect = lower value 1 | S. cerevisiae deletion strains, locus YNL197C, strain WHI3, stronger effect = lower value 0.989 | S. cerevisiae deletion strains, locus YNL224C, strain SQS1, stronger effect = lower value 1 | [3] 0.992 | S. cerevisiae deletion strains, locus YOR083W, strain WHI5 (second series), stronger effect = lower value 1.02 | [4] 1

Cc1nn(C)c(C)c1NS(=O)(=O)c1cc(Cl)sc1Cl
inactive: [1] 1 | S. cerevisiae deletion strains, locus YBR229C, strain ROT2, stronger effect = lower value 1.03 | S. cerevisiae deletion strains, locus YDL101C, strain DUN1, stronger effect = lower value 1.05 | S. cerevisiae deletion strains, locus YDL134C, strain PPH21, stronger effect = lower value 1.02 | [2] 0.956 | S. cerevisiae deletion strains, locus YEL061C, strain CIN8, stronger effect = lower value 1.03 | S. cerevisiae deletion strains, locus YGR078C, strain PAC10, stronger effect = lower value 1.01 | S. cerevisiae deletion strains, locus YHR030C, strain SLT2, stronger effect = lower value 1.04 | S. cerevisiae deletion strains, locus YHR087W, strain rtc3, stronger effect = lower value 1.03 | S. cerevisiae deletion strains, locus YJL187C, strain SWE1, stronger effect = lower value 1.02 | S. cerevisiae deletion strains, locus YJR043C, strain POL32, stronger effect = lower value 1.01 | S. cerevisiae deletion strains, locus YJR075W, strain HOC1, stronger effect = lower value 1.02 | S. cerevisiae deletion strains, locus YLR039C, strain RIC1, stronger effect = lower value 1 | S. cerevisiae deletion strains, locus YLR058C, strain SHM2 (second series), stronger effect = lower value 1.03 | S. cerevisiae deletion strains, locus YLR085C, strain ARP6, stronger effect = lower value 1.03 | S. cerevisiae deletion strains, locus YLR262C, strain YPT6, stronger effect = lower value 0.993 | S. cerevisiae deletion strains, locus YML094W, strain GIM5, stronger effect = lower value 1.01 | S. cerevisiae deletion strains, locus YMR219W, strain ESC1, stronger effect = lower value 1.01 | S. cerevisiae deletion strains, locus YMR263W, strain SAP30, stronger effect = lower value 0.914 | S. cerevisiae deletion strains, locus YNL153C, strain GIM3, stronger effect = lower value 1.04 | S. cerevisiae deletion strains, locus YNL298W, strain CLA4 (second series), stronger effect = lower value 1.04 | [3] 1.01 | S. cerevisiae deletion strains, locus YNR030W, strain Alg12, stronger effect = lower value 1.01 | S. cerevisiae deletion strains, locus YPL055C, strain LGE1, stronger effect = lower value 1.01 | [4] 1.01 | S. cerevisiae deletion strains, locus YPR135W, strain CTF4, stronger effect = lower value 1.14 | S. cerevisiae strains, strain wild type, stronger effect = lower value 1.02
